# In ChEMBL document CHEMBL3988442, “University of Dundee, Small-Polar-MMV Screening Library” (2021):
# For some of these results: Results with a measured potency or affinity are listed apart.
# Tests used:
# Set-up in all cases: scale not given: direction of the effect not stated beside the values
# [1] = target: Protein translocase subunit SecA (Escherichia coli (strain K12)) (UniProt P10408); assay: Assay to Identify E. coli SecA ATPase Inhibitors; type: functional; conditions: 30 µM
# [2] = target: T1, Ubiquitin-activating enzyme e1, putative (Leishmania donovani (strain BPK282A1)) (UniProt E9BSI1); assay: Leishmania donovani Ubiquitin Activating Enzyme (LdE1); type: functional; conditions: 30 µM
# T1 sequence (whole entry): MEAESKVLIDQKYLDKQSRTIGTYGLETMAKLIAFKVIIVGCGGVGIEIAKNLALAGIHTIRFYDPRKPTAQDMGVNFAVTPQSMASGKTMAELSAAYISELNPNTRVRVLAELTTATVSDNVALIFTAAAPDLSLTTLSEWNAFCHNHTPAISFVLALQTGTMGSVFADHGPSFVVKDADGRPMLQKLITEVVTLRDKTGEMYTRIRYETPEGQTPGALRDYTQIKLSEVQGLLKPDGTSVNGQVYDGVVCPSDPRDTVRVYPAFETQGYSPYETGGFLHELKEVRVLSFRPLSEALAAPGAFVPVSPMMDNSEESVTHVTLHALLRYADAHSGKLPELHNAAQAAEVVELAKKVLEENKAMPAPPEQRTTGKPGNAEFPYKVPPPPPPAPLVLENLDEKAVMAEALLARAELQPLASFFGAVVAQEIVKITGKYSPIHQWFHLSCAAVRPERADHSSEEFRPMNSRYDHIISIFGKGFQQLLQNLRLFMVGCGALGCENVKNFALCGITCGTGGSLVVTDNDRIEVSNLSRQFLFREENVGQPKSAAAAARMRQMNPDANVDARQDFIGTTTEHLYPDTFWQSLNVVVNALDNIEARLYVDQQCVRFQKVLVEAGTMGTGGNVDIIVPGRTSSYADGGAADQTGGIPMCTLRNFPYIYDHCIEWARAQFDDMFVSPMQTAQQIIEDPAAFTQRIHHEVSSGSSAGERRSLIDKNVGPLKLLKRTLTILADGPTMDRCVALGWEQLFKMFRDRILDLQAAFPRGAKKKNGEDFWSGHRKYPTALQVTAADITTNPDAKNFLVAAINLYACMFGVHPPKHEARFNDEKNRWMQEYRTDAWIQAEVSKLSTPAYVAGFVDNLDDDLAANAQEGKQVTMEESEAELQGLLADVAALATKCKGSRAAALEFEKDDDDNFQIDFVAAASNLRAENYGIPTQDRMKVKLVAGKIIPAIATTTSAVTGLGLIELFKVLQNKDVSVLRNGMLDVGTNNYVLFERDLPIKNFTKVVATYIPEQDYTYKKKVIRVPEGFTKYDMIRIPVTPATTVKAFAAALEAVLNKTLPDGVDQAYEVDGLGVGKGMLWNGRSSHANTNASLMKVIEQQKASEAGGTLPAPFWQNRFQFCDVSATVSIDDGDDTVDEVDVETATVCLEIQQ
# [3] = target: AMP-activated protein kinase, AMPK (Homo sapiens) (UniProt P54646+O43741+P54619+Q9UGJ0+Q9Y478+Q13131+Q9UGI9); assay: AMP-dependent Kinase enzyme assay. An in vitro enzyme assay that detects ADP turnover that is directly proportional to AMPK activity. This uses naive AMPK that is activated during the assay with MK-8722; type: functional; conditions: 30 µM
# [4] = target: Sialic acid-binding Ig-like lectin 9 (Homo sapiens) (UniProt Q9Y336); assay: Hs-Siglec9 ALPHAscreen SOP 20170721; conditions: 10 µM
# Sequence of Sialic acid-binding Ig-like lectin 9 (Homo sapiens) (Q9Y336 whole entry): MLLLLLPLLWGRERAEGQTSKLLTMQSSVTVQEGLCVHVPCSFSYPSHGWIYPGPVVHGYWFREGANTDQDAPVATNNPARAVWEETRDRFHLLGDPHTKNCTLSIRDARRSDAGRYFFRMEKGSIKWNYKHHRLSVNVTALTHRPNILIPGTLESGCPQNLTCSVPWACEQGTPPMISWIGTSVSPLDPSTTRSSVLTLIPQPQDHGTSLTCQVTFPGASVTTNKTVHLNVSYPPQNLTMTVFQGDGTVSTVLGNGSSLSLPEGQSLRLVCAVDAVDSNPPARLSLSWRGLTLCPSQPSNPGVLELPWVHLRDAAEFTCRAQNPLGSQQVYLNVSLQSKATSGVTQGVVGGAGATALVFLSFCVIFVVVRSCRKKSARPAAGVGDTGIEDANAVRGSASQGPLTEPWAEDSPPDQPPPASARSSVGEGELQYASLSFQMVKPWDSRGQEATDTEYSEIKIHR
# Trypanosoma cruzi = assay: Trypanosoma cruzi phosphomannomutase and mannose-1-phosphate guanylyltransferase assay; type: functional; conditions: 10 µM
# [5] = target: T2, Arginase-2, mitochondrial (Homo sapiens) (UniProt P78540); assay: in vitro enzyme assay to detect the production of urea directly proportional to the activity of Arginase II; type: functional; conditions: 33.3 µM; also: in the data most compounds retested in dose-response had high values
# T2 sequence (whole entry): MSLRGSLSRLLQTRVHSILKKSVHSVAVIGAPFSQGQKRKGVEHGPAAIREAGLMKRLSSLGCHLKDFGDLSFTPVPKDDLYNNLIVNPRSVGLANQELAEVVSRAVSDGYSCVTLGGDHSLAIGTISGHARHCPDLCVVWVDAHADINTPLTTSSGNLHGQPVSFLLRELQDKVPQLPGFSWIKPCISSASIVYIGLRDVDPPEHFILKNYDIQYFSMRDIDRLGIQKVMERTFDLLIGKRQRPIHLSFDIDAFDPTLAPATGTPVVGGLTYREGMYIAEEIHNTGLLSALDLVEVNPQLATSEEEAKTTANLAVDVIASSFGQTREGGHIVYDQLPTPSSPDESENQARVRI
# [6] = target: T3, Proteasome subunit beta (Trypanosoma cruzi) (UniProt O96673); assay: Trypanosoma cruzi proteasome chymotrypsin-like activity (TcProtChymo) assay.; also: in the data most compounds retested in dose-response had high values; type: functional; conditions: 9.37 µM
# T3 sequence (whole entry): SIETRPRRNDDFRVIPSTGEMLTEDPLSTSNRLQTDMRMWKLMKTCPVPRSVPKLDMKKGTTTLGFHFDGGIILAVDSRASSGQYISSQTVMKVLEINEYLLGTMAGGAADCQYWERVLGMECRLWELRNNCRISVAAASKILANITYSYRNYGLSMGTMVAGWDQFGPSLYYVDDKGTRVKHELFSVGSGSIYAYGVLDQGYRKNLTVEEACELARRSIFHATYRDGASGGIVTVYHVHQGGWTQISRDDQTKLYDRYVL
# Homo sapiens = species on record: Homo sapiens; assay: To identify inhibition of the IFN signalling (Jak-Stat) pathway via expression of an eGFP reporter gene under the control of an IFN-stimulated response element (ISRE) containing MxA promoter.; type: functional; conditions: 30 µM
# [7] = target: T4, Tyrosyl-tRNA synthetase, putative (Trypanosoma cruzi (strain CL Brener)) (UniProt Q4DSP6); assay: Trypanosoma cruzi tyrosyl tRNA synthetase (TcYRS) _High Tyrosine SOP; type: functional; conditions: 30 µM; also: in the data most compounds retested in dose-response had high values
# T4 sequence (whole entry): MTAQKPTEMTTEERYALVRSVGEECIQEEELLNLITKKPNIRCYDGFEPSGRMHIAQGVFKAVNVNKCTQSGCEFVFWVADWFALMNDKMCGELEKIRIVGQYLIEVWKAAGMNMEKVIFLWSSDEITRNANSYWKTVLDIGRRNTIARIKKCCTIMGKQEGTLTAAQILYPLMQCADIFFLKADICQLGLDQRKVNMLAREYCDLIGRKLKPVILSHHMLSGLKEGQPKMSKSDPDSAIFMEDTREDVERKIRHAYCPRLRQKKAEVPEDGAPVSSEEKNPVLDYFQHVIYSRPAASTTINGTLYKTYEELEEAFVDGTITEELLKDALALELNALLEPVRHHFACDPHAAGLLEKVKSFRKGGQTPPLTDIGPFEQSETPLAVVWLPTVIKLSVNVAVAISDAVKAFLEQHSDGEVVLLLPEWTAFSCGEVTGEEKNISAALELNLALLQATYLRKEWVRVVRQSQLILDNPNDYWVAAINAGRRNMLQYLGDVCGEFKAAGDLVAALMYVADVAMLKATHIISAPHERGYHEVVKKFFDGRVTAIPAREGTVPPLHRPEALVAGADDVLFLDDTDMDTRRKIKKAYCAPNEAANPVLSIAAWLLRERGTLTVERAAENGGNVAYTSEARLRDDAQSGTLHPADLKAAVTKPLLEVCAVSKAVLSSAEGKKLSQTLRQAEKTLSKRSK
# [8] = target: T4, Tyrosyl-tRNA synthetase, putative (Trypanosoma cruzi (strain CL Brener)); assay: Trypanosoma cruzi tyrosyl tRNA synthetase (TcYRS) SOP; type: functional; conditions: 30 µM
# [9] = target: Chromo domain-containing protein 1 (Saccharomyces cerevisiae (strain ATCC 204508 / S288c) (Baker's yeast)) (UniProt P32657); assay: ScCHD-1 Enzyme Inhibition Assay; type: functional; conditions: 30 µM; also: in the data most compounds retested in dose-response had high values
# Sequence of Chromo domain-containing protein 1 (Saccharomyces cerevisiae (strain ATCC 204508 / S288c) (Baker's yeast)) (P32657 whole entry, the tested form may be a part): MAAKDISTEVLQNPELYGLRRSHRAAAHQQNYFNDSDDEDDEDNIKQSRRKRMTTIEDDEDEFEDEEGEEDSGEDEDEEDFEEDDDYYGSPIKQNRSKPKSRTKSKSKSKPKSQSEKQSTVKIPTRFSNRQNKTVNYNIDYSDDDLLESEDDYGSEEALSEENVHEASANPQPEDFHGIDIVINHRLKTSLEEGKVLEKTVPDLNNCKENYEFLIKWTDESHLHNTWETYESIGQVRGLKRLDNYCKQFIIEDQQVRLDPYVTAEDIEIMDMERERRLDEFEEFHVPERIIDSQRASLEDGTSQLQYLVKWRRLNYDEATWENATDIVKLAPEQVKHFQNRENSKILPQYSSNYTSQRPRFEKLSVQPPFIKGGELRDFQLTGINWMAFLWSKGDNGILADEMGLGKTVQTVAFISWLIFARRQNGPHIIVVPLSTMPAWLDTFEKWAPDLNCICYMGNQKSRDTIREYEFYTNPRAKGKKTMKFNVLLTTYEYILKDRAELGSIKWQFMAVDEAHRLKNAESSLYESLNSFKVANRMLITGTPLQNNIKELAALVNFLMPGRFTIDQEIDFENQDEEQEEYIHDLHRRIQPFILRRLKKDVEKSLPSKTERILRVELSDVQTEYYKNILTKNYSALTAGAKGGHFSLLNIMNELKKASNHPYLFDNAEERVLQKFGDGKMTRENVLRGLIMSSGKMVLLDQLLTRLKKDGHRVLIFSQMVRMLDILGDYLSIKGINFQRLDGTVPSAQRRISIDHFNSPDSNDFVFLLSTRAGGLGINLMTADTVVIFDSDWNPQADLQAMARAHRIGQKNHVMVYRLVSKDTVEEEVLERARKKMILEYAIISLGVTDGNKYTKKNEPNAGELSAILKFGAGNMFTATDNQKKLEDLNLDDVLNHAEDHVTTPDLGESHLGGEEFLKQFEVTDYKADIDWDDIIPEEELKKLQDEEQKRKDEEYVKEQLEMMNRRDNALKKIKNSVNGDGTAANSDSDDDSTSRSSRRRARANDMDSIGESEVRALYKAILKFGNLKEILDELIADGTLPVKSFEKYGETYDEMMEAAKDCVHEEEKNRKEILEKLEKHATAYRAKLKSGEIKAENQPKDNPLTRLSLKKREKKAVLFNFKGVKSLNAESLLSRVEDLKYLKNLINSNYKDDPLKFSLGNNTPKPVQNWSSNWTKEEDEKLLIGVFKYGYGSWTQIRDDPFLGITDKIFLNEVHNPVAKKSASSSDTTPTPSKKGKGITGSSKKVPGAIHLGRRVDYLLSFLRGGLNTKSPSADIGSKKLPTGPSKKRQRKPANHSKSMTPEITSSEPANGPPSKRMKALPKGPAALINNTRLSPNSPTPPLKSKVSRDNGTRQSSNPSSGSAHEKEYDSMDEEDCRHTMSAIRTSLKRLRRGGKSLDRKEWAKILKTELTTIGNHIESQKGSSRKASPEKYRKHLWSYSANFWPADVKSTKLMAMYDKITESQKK
# Sequence of Protein translocase subunit SecA (Escherichia coli (strain K12)) (P10408 whole entry): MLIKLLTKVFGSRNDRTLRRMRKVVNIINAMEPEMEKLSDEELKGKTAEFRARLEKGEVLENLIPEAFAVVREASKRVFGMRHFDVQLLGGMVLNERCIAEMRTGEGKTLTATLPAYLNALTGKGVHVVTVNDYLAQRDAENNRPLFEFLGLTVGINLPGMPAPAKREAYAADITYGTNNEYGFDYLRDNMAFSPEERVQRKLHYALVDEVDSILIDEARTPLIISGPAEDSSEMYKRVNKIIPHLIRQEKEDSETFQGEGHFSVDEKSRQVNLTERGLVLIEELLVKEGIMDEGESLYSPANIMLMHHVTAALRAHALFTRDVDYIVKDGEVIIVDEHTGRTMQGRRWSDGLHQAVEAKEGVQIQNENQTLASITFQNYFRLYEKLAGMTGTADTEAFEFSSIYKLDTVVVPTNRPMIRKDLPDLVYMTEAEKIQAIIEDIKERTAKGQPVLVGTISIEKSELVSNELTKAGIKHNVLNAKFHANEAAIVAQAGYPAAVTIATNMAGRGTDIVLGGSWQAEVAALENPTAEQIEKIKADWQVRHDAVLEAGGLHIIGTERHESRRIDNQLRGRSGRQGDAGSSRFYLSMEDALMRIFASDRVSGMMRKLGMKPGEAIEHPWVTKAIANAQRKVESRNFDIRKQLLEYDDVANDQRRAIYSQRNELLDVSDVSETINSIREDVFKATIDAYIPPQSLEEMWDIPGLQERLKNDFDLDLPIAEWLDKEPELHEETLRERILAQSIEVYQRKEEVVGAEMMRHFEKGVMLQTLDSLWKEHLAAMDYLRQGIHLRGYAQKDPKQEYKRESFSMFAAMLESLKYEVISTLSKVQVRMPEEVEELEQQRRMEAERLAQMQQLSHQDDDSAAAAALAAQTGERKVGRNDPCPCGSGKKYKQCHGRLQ
Structure (SMILES),Percent Effect [1] [%],Percent Effect [2] [%],Percent Effect [3] [%],Percent Effect [4] [%],Percent Effect (Trypanosoma cruzi) [%],Percent Effect [5] [%],Percent Effect [6] [%],Percent Effect (Homo sapiens) [%],Percent Effect [7] [%],Percent Effect [8] [%],Percent Effect [9] [%]
Cn1ncc2c1CCCC2NCc1cnc(-c2ccccc2)nc1 (stereo not given),-8.3,13.5,-13.8,24.2,4.62,-7.21,1.44,22.4,2.46,18.5,-12.3
N#Cc1ccnc(N2CCN(Cc3cccc(F)c3)CC2)c1,-3.54,18.9,-3.8,19.9,4.2,3.23,9.01,4.37,4.3,16.1,-8.71
Cc1nc2ccccc2c(=O)n1CCC(=O)N1CCNC(=O)C1,-4.53,10.5,6.29,11.3,0.94,0,3.51,2.72,4.41,9.76,-6.93
CC(Cc1ccco1)NC(=O)Nc1ccc(N2CCOCC2)nc1 (stereo not given),-3.25,15.8,-15.8,11.3,1.5,0.383,11.2,-9.28,3.43,19.5,-11.4
CC(=O)N1CCCC1c1ccc(-c2c(C)noc2C)cn1 (stereo not given),0.953,-4.05,8.36,2.83,-3.56,6.26,4.52,5.24,-1.07,-3.9,3.24
CC(C)c1nc(CN2CCN(C(C)c3nc(C4CC4)no3)CC2)no1 (stereo not given),-0.845,-3.8,4.42,1.01,-1.13,1.07,3.09,-8.78,2.08,2.53,2.13
NC(=O)Cc1ccc(NC(=O)C2CCOCC2)cc1,-3.03,10.8,-5.71,-1.1,-7.52,2.03,11.5,19.3,5.94,15.8,-1.7
CC(Cn1ccnc1)NC(=O)C1(c2ccc3c(c2)OCCO3)CCCC1 (stereo not given),-1.6,20.2,-9.88,-5.21,1.79,-2.66,15.2,10.3,6.4,24.1,-7.42
Cc1cnn(C2CCCN(C(=O)c3cc(C)sc3C)C2)c1 (stereo not given),2.61,7.89,4.46,-9.37,-4.97,1.18,18.7,-4.44,5.32,7.79,-5.57
O=C1CC2(CCN(CC3CCOC3)CC2)CN1Cc1cc(F)cc(F)c1 (stereo not given),-5.41,12.5,-5.76,26.3,4.37,16.3,9.65,-12.9,2.1,10.3,-4.1
CC(C)c1nccn1CCCNC(=O)c1ccc(-c2cncnc2)nc1,-0.347,8,-10.9,8.21,3.21,7.29,16.2,17.9,4.92,13.6,-5.5
Cc1ccc(NC(=O)NC(C)c2nc[nH]n2)cc1 (stereo not given),-6.05,-10.8,-1.56,-5.4,-1.86,-0.248,15.9,-15.4,1.07,1.24,-1.66
O=C(Cn1ccc2c(Cl)cccc21)N[C@@H](C(=O)O)c1ccccc1,-1.64,4,6.31,0.703,-4.71,-7.57,19.8,-11.3,-7.41,-2.56,-4.5
O=C(NCc1ccccn1)N(Cc1ccc(F)cc1F)C1CC1,-3.99,12.7,3.15,9.47,-0.0944,-1.52,5,12,5.42,13.9,-5.13
O=C(c1cc(F)ccc1F)C1CCN(C(=O)c2cccnc2O)CC1,-5.29,7.79,3.43,13.6,2.06,0.21,3.8,-28.1,1.91,9.41,-12.7
Cc1cc(C)cc(NS(=O)(=O)c2cc3c(c(C(=O)O)c2)OCCO3)c1,-4.74,6.33,-7.57,3.67,0.308,-5.38,15.4,2.08,-10.4,-5.06,-26.1
CC(C)Oc1ncnc2c1CCN(Cc1cccs1)CC2,3.01,0,24.6,8.66,-0.193,-43.9,3.76,8.59,6.25,10,-1.96
CCC1CN(CC(=O)Nc2sccc2C#N)CCO1 (stereo not given),-4.43,-13.2,-2.5,2.86,0.376,0,8.19,-2.35,4.41,9.76,-9.42
CN(C)C(=O)N1CCN(C(=O)CCc2ccccc2)[C@H]2CS(=O)(=O)C[C@H]21,-0.417,5.41,-5.99,6.47,4.44,-2.86,15.3,23.4,8.99,9.76,-2.21
COC(=O)CCC(=O)N1CCC2(CN(Cc3cccc(F)c3)C2)C1,-1.57,0,35.4,0.909,1.54,-52.5,1.71,-9.09,-2.08,-2.5,-1.45
